Assay outcomes (PubChem BioAssay)
D1 antag = Antagonist of Human D 1 Dopamine Receptor: qHTS; D(1A) dopamine receptor (Homo sapiens), P21728; HEK293 TREx D1 cells, calcium flux, dopamine EC80; hits give low values; activity change, negative = inhibition, % at 10 µM; 360,000 tested, 3.2% active; AID 504652, 2011; in the data active means activity change below about -30%
Target sequence (P21728 whole entry, looked up): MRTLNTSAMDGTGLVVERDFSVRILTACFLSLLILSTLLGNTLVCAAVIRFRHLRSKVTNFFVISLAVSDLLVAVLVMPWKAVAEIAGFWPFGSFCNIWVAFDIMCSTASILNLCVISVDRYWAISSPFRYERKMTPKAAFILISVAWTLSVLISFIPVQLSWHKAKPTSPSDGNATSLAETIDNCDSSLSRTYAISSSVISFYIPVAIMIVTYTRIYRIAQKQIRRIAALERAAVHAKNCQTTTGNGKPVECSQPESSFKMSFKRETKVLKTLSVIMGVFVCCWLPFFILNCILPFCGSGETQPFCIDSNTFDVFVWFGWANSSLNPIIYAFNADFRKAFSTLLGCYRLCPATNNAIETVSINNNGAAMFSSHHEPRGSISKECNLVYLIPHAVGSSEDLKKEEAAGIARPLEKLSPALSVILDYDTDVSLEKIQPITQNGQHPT
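Calcium flux readout: force-coupled, inducible Hek293 Trex D1 line, cells induced overnight at 30 C with tetracycline, dye-loaded 30–90 min at RT. Antagonism scored against EC80 dopamine challenge given 180 s after compound.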
D1 PAM = Potentiators of Human D1 Dopamine Receptor: qHTS | HEK293 TREx D1 cells, calcium flux, dopamine EC20 potentiation | potentiation, % at 10 µM | 360,000 tested, 0.036% active; in the data active means potentiation above about 30%
TRHR agonist-1 = qHTS for Small Molecule Agonists and Allosteric Enhancers of Human TRH Receptor: Primary Screen for Agonists; TRHR cells, calcium flux fluo-8, FDSS agonist mode; 360,000 tested, 0.18% active; activation, % at 2 µM; AID 493084, 2011; in the data active means activation above about 30%
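TRHR-expressing cells, plated overnight in medium with 10% serum, were loaded with fluo-8 calcium dye at room temperature. After a 10 s baseline, library compound was pin-added and calcium release was recorded kinetically (ex 480/em 530) as agonist response.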
D1 ag = Allosteric Agonists of the Human D1 Dopamine Receptor: qHTS; 360,000 tested, 1% active; D(1A) dopamine receptor (Homo sapiens), P21728; HEK293 T-REx D1 cells, calcium flux, agonist mode; activation, % at 2 µM; in the data active means activation above about 30%
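Agonism was scored from calcium flux recorded over 180 s (1 read/s) after pintool compound addition, following a 10-cycle baseline. Cells were inducible force-coupled HEK293 TREx D1, plated overnight at 30 C and loaded with no-wash calcium dye.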
TRHR enhancer-1 = qHTS for Small Molecule Agonists and Allosteric Enhancers of Human TRH Receptor: Primary Screen for Enhancers. Thyrotropin-releasing hormone receptor (Homo sapiens), P34981. TRHR cells, fluo-8 calcium fluorescence, EC20 TRH enhancement. enhancement, % at 2 µM. 360,000 tested, 0.66% active. AID 493056, 2011; in the data active means enhancement above about 30%
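Enhancer read-out: after compound pinning and an initial kinetic agonist-mode read, an EC20 of TRH (10 nM final) was injected and fluo-8 calcium signal (Ex 480/Em 530) followed at 1 s/cycle for 100 cycles in TRHR-expressing cells.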
TRHR enhancer-2 = qHTS for Small Molecule Agonists and Allosteric Enhancers of Human TRH Receptor: Confirmation Screen for Enhancers | shares compounds with TRHR enhancer-1 | TRH receptor cell assay, enhancer confirmation qHTS | activity change, negative = inhibition, % at 46.1 µM | 970 tested, under 10 active;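 further: compound effect scored on response to added TRH at EC20 of 10 nM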
TRHR agonist-2 = qHTS for Small Molecule Agonists and Allosteric Enhancers of Human TRH Receptor: Confirmation Screen for Agonists | shares compounds with TRHR enhancer-1 | TRHR-expressing cells, agonist activation read-out | Potency, µM (series often up to 46.1 µM), actives largely listed as activators | 970 tested, 8% active | AID 493078, 2011; further: nearly all actives have a fitted effect of over 75% in size
Large screens that a line does not name were inactive (follow-up assays come after a bar, where shown). Rows were chosen to be rich in hits. Some 4.6% of all compounds tested hit in one or more screens of this group. Unless noted, the call rests on the fitted dose curve; in most records, active means well fitted curve in the direction sought with a large enough effect; inconclusive means small, poorly fitted or top-dose-only effect, or another doubt; inactive means no such curve, though single readings can be large; an effect the other way counts as inactive or inconclusive.

Cc1cnc(C(=O)OCC(=O)c2ccc(F)cc2)cn1	none
O=C(O)CCN1C(=O)C2C3C=CC(C3)C2C1=O (stereo unspecified)	none
CCC1(C)Cc2c(sc3c2c(=O)n(C)c2nnc(SCCc4ccccc4)n32)CO1 (stereo unspecified)	TRHR enhancer-1 65 | TRHR enhancer-2 inactive | TRHR agonist-2 inactive
CC1CCCN(C(=O)CN(C)S(=O)(=O)c2cccc3nsnc23)C1 (stereo unspecified)	none
CCn1c(C)c(P(c2ccccc2)c2ccccc2)[n+]2ccccc12	none
CCCS(=O)(=O)N1CC(=O)N(c2cc(C)ccc2C)C(C)(C(=O)NC2CCCCCC2)C1 (stereo unspecified)	none
COc1ncccc1C(=O)N1CCC(n2nccc2NC(=O)CC(C)C)CC1	none
CC(NS(C)(=O)=O)C(c1cccs1)N1CCN(c2ccccc2)CC1 (stereo unspecified)	TRHR enhancer-1 59 | TRHR enhancer-2 inactive | TRHR agonist-2 inactive
Cc1cc(-c2nn(-c3ccccc3F)cc2CNCCc2cnc[nH]2)c(C)s1	TRHR enhancer-1 51 | TRHR enhancer-2 inactive | TRHR agonist-2 inactive
Cn1c(=O)[nH]c(=O)c2c1nc(NCc1ccccc1)n2Cc1ccc(F)cc1	TRHR enhancer-1 48 | TRHR enhancer-2 inactive | TRHR agonist-2 inactive
Cc1csc(NC(=O)CSc2nc(=O)[nH]c3c2CCCC3)n1	TRHR enhancer-1 65.6 | TRHR enhancer-2 inactive | TRHR agonist-2 inactive
CC1(C)Oc2ccc(C(=O)NC3CCCCC3)cc2N(CC#N)C1=O	TRHR enhancer-1 46.4 | TRHR enhancer-2 inactive | TRHR agonist-2 inactive
CCSc1nnc(NC(=O)c2c(-c3ccccc3Cl)noc2C)s1	none
Cc1c(C2(O)C(=O)Nc3ccc(F)cc32)c(=O)n(-c2ccccc2)n1C (stereo unspecified)	TRHR enhancer-1 50 | TRHR enhancer-2 inactive | TRHR agonist-2 inactive
Cc1cc2nc(/N=C(\N)NC(=O)N3c4ccccc4Sc4ccccc43)nc(C)c2cc1C	none
COc1ccccc1NC(=O)Cn1c(=O)n(-c2ccccc2Cl)c(=O)c2sc3ccccc3c21	none
CN(C)CCCNC1=CC(=O)CC(c2ccccc2)C1 (stereo unspecified)	TRHR enhancer-1 55.8 | TRHR enhancer-2 inactive | TRHR agonist-2 inactive
Cc1ccc(OCC(=O)c2cc(C)n(C)c2C)c([N+](=O)[O-])n1	TRHR enhancer-1 44.3 | TRHR enhancer-2 inactive | TRHR agonist-2 inactive
CNCc1ccccc1Sc1ccc(OC)cc1	none
N=C1/C(=C\c2coc3ccc(O)cc3c2=O)C(=O)N=C2SC=CN12	TRHR agonist-1 59.4, D1 ag 131.6 | TRHR enhancer-2 inactive | TRHR agonist-2 9.2µM
CC(=O)c1cccc(NC(=O)c2nc(-c3ccc(C)cc3)n3c2CCCCC3)c1	none
CCOc1cc(/C=C2/SC(=S)N(CC3CCCO3)C2=O)ccc1O (stereo unspecified)	TRHR agonist-1 43.2, D1 ag 67.8 | TRHR enhancer-2 inconclusive | TRHR agonist-2 16.4µM
COc1ccccc1NC(=O)COn1nnc2ccc(S(=O)(=O)N3CCOCC3)cc21	TRHR enhancer-1 59.3 | TRHR enhancer-2 inactive | TRHR agonist-2 inactive
CC(=O)c1cccc(NC(=O)c2sc3nc4n(c(=O)c3c2C)CCCC4)c1	none
COc1ccccc1-n1nnnc1SCC(=O)Nc1ccccc1	TRHR enhancer-1 56 | TRHR enhancer-2 inactive | TRHR agonist-2 inactive
CS(=O)(=O)c1ccc(C(=O)NCc2ccc(F)cc2)cc1	TRHR enhancer-1 60 | TRHR enhancer-2 inactive | TRHR agonist-2 inactive
COc1ccc2c(C#N)c3ccccn3c2c1	TRHR enhancer-1 47.2 | TRHR enhancer-2 inactive | TRHR agonist-2 inconclusive
